This is part of a sample that, as a whole, favours compounds with a hit. Of some 83,000 tested, about 20% had one in any assay.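 The test compound was applied at a single concentration to cells in 96-well plates for 48 hours, and percent growth was recorded.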 Unmarked numbers belong to inactive results. Calls of active or inactive are those of the source. How the source made its calls: active means growth percent below 10; inactive means the rest.
What follows are compounds tested on SF-539 CNS (assay: NCI-60 one-dose screen, 48 h (100 = growth as untreated, 0 = no growth, -100 = all killed)). Conditions: 10 µM unless noted.
With `O=C(O)COc1ccc([N+](=O)[O-])cc1Cl` the growth was 98%.
For `C=C[C@]1(C)C=C2C(=O)[C@@]3(O)OC[C@@]4(CCCC(C)(C)C43O)C2(O)C(O)C1` (some centres undefined), the growth was 66.2%.
`COC(=O)C(C(=O)OC)C(Br)C(Br)C(Br)c1ccccc1` (centres undefined) was tested, and the growth was 98%.
In the case of `C=CCNCCC#N`, the growth is reported as 107%.
`N#CCc1ncc(-c2ccc(C(F)(F)F)cc2)c(NC2CCCCCC2)n1` showed a growth of 67.2% [100 µM].
Work on `C[C@]12CC[C@H]3[C@@H](CC[C@H]4C[C@@H](O)CC[C@@]43C)[C@@H]1CC(=O)C2` yielded a growth of 92.7%.
For `COC(=O)c1cc(=O)nc(N/N=C/c2ccccc2O)s1`, the growth was 106%.
`[N-]=[N+]=Nc1ncc(-c2ccc(C(F)(F)F)cc2)c(NC2CCCCCC2)n1` showed a growth of 66.2% [100 µM].
Compound `NC(CSC(c1ccccc1)(c1ccccc1)c1ccccc1)C(=O)NCC(=O)O` (centres undefined) has a growth of 21.3%.
For `COc1cc(-c2nc(/C=C3/C(=O)Nc4ccccc43)c3ccccn23)cc(OC)c1OC`, the growth was 83.6%.
For `COc1cc2cn3c4ccc(O)cc4[nH]c(=O)c3c2cc1OC`, the growth was 5.31% (active).
`CCCCCCCCCCCCCCCCNC(=O)Nc1ccc(C)c(NC(=O)NCCCCCCCCCCCCCCCC)c1` showed a growth of 110%.
For `O=C(c1ccccc1)c1ccccc1-c1ccccc1`, the growth was 20.4%.
`CN1NC(c2ccccc2)NN(C)C1=O` showed a growth of 106%.
Work on `COc1cc2c(c3c1c(=O)c1cccc(F)c1n3C)C=CC(C)(C)O2` yielded a growth of 89%.
`NCCCOc1cc2ccccc2cc1C(=O)Nc1ccc(Cl)cc1OC(=O)c1cc2ccccc2cc1OCCCN` was tested, and the growth was -89.6% (active).
`O=C(/C=C/c1ccc(Cl)cc1)c1ccc(Cl)cc1` showed a growth of 104%.
`CC(=O)O.[In]` gave a growth of 110%.
For `COC(=O)[C@H](Cc1cn(C)cn1)NC(=O)[C@H](CC(=O)OCc1ccccc1)NC(=O)Nc1cc(C(F)(F)F)cc(C(F)(F)F)c1`, the growth was -94.6% [100 µM] (active).
Compound `COc1cc([C@@H]2c3cc4c(cc3[C@H](O)[C@H]3COC[C@@H]23)OCO4)cc(OC)c1OC` has a growth of 75%.
With `COc1ccc(/C=C2\CCCC3=C2N=C2SC=NN2C3c2ccc(OC)c(OC)c2)cc1OC` (centres undefined) the growth was 37.4%.
`CC(=O)CC(=O)OC/C=C(/C)CCC=C(C)C` was tested, and the growth was 97%.
In the case of `CC(=O)Nc1ccc(S(=O)(=O)Cl)cc1`, the growth is reported as 100%.
Work on `CC(CCN1CCN(CCC(C)CC(C)(C)C)C1CC(C)CC(C)(C)C)CC(C)(C)C` (centres undefined) yielded a growth of 91.5%.
`C=C(C)C(C(=O)OCC)(C(=O)OCC)C(C)C` showed a growth of 105%.
`CSCc1ncc(-c2ccc(C(F)(F)F)cc2)c(NC2CCCCCC2)n1` gave a growth of 93.8% [25 µM].
`CCn1cnc(C[C@H](NC(=O)[C@@H](NC(=O)Nc2cc(C(F)(F)F)cc(C(F)(F)F)c2)C(C)C)C(=O)OC)c1` was tested, and the growth was -96.3% [100 µM] (active).
For `O=Nc1ccc(O)c2ccccc12`, the growth was 0.651% (active).
Work on `COC(=O)c1c[n+]([O-])ccc1OC` yielded a growth of 122%.
With `CC#Cc1nc(Nc2cc(C)[nH]n2)c2ccccc2n1` the growth was 1.15% [100 µM] (active).
In the case of `CC(Br)c1nc2ccccc2cc1C(N)=O` (centres undefined), the growth is reported as 103%.
With `COC(=O)[C@H](Cc1cn(C)cn1)NC(=O)[C@@H](NC(=O)Nc1cc(C(F)(F)F)cc(C(F)(F)F)c1)C(C)(C)C` the growth was -84.4% [100 µM] (active).
With `CCCCCCC(C(=O)OCC)(C(=O)OCC)C1CCCCCC1` the growth was 92.8%.
With `CCCCCCCCCCCCCCCCCCOP(=O)(O)O` the growth was 104%.
`CCC(C)CC(N)O` (centres undefined) gave a growth of 107%.
`CN(C)CCOC(=O)C(C)(C)C` gave a growth of 109%.
`CNc1ccc(Nc2ccc(S(=O)(=O)O)cc2)c2c1C(=O)c1ccccc1C2=O` gave a growth of 101%.
Compound `Cn1c2ccccc2c2ccccc21` has a growth of 108%.
In the case of `NCCCOc1cc(Cl)ccc1NC(=O)c1cc2ccccc2cc1OCCCN`, the growth is reported as -88.8% (active).

Reference: PubChem BioAssay (NCI)
